# In the library only some 7.8% were active in any assay of this set; here they are far more common.
# Marburg entry inh = Marburg virus entry inhibition. Potency, µM (highest dose often 37.8 µM), without a hit: at the highest dose activity change, negative = inhibition, hits mostly inhibitors. actives 1.8% (n = 300,000). AID 540276. Marburg virus pseudotyped entry inhibition, cell reporter; calls by dose curve; tested in HEK293 cells; further: potency means the concentration at half of the fitted maximal effect
# Vaccinia mCherry = vaccinia inhibition (mCherry reporter); Vaccinia virus mCherry reporter infection, fluorescence; actives 0.63% (n = 310,000); Potency, µM (titrated, usually from 36.5 µM), for inactives: top-dose activity change, negative = inhibition, hits mostly inhibitors; AID 720579; calls by dose curve; tested in A549 cells; further: potency means the concentration at half of the fitted maximal effect; nearly all actives have a fitted effect of over 35% in size
# Lassa entry inh = blocks Lassa virus binding to or entry into cells. Lassa virus pseudotype entry inhibition, cell reporter. Potency, µM (top dose mostly 37.9 µM), for inactives: top-dose activity change, negative = inhibition, actives largely listed as inhibitors. actives 1.2% (n = 300,000). AID 540256; calls by dose curve; tested in HEK293 cells; further: potency means the concentration at half of the fitted maximal effect; nearly all actives have a fitted effect of over 50% in size
# HCMV inh = inhibitors of human cytomegalovirus. HFF cells, HCMV-luciferase reporter, 72 h; active compounds read low. activity change, negative = inhibition, % at 57.5 µM. actives 4.5% (n = 410,000); in the data active means activity change below about -60%; inconclusive means no clear call, values can overlap the other calls; inactive means above about -39%
#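 Compounds were evaluated in HFFs infected with an HCMV luciferase reporter virus (MOI 1 PFU/cell). Luciferase in lysates collected 72 h post infection served as the replication measure.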
# Vaccinia Venus = vaccinia inhibition (Venus reporter) | Vaccinia virus Venus reporter expression, fluorescence | Potency, µM (top dose mostly 36.5 µM), without a hit: top-dose activity change, negative = inhibition, actives largely listed as inhibitors | actives 0.46% (n = 330,000) | AID 720580; calls by dose curve; tested in A549 cells; further: potency means the concentration at half of the fitted maximal effect; nearly all actives have a fitted effect of over 30% in size
# HCV inh = HCV inhibition; Potency, µM (highest dose often 41.8 µM), without a hit: at the top dose activity change, negative = inhibition, most hits filed as inhibitors; Huh7.5.1 HCVcc-Cre infection, luciferase reporter, 44 h; actives 3.4% (n = 340,000); AID 651820; active means well fitted inhibition curve with a large enough effect; inconclusive means small, poorly fitted or top-dose-only effect, or another doubt; inactive means no such curve, though single readings can be large or run the other way; further: potency means the concentration at half of the fitted maximal effect
#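 Whole-lifecycle infectious HCVcc-Cre system; cells 1,000/well, compound then virus (~0.5 moi) added 4 h after plating, 44 h culture. Luciferase read 15 sec following 15 min substrate incubation, room temp.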
# * marks the source's active call; other numbers are inactive results; i = inactive; ? = inconclusive; . = not tested or not shown; + = active, no number; [ ] = dose if it differs, or a comment. On the % scale 0 is the no-effect control and ±100 the full control effect.
SMILES,Marburg entry inh,Vaccinia mCherry,Lassa entry inh,HCMV inh,Vaccinia Venus,HCV inh
NC(=O)c1ccsc1NC(=O)c1ccc(S(=O)(=O)N2CCCc3ccccc32)cc1,?,-9%,?,-71*,?,11µM*
COc1cc(/C=N/Nc2ccccn2)cc(OC)c1O,?,-27%,7.9µM*,21,-21%,?
O=C(c1cnn(-c2ccc(F)cc2)c1-n1cccc1)N1CCN(c2ccccc2)CC1,.,3%,17%[46.1 µM],-16,9%,.
COC(=O)[C@@]1(C)[C@H]2C(=O)N(C)C(=O)[C@H]2[C@H]2CN=C(SCc3ccc(C#N)cc3)N21,.,i,.,-5,7%,0.56µM*
COc1cc(CNc2nc(C)c([N+](=O)[O-])c(C)c2C#N)cc(OC)c1OC,?,-4%,?,40,-15%,6.3µM*
Cc1sc2ncnc(N3CCC(C(=O)Nc4cc(Cl)ccc4Cl)CC3)c2c1C,1%,-5%,-8%,-20,-14%,?
COc1ccc(-c2cn[nH]c2-c2ccc(OC)cc2O)cc1,-20%[46.1 µM],?,?,-65*,-25%,?
Cc1c(Cl)cccc1NC(=O)CSc1nc(=O)n(Cc2ccncc2)c2c1CCC2,.,-30%,-21%[46.1 µM],7,-16%,.
CCn1c(/C=C/N(C)c2ccccc2)[n+](CC)c2ccc(Cl)cc21,?,-28%,8.2µM*,-94*,-30%,32µM*
C[n+]1cc2c3c(ccc2c2ccc4cc5c(cc4c21)OCO5)OCO3,0.89µM*,11µM*,.,-98*,10µM*,.
CCN(CC)S(=O)(=O)c1cccc(C(=O)Nc2ccc(Cl)cn2)c1,?,.,?,-11,.,3.5µM*
O=C(NC1CC(=O)N(c2ccc(Cl)cc2)C1)c1cc2ccccc2o1 (configuration not stated),.,-4%,-22%[46.1 µM],26,-8%,.
CCOc1ccccc1NC(=O)N1CCc2cc(S(=O)(=O)N3CCC(C)CC3)ccc21,29%[46.1 µM],-8%,11%[46.1 µM],-11,-10%,.
COc1cccc(-c2cc(C(F)(F)F)nc(NCc3ccc(F)cc3)n2)c1,-14%[46.1 µM],-14%,-9%[46.1 µM],-17,-7%,.
COc1cc2c(cc1NC(=O)CSc1nnnn1-c1ccccc1)oc1ccccc12,?,.,?,3,-7%,-6%
COC(=O)c1cc(S(=O)(=O)N2CCC(c3cc(OC)ccc3OC)C2)c[nH]1 (configuration not stated),.,.,.,?,.,6.3µM*
COc1cc(CNCCc2ccc(S(N)(=O)=O)cc2)ccc1OCc1ccc(Cl)cc1,?,.,?,-93*,.,4.5µM*
Cc1nn(C)c(Cl)c1CN1CCOc2ccc(CN3CCC(Oc4cccnc4)CC3)cc2C1,.,-20%,.,.,-19%,.
COc1ccccc1C(=O)N[C@@H]1c2ccccc2C2(CCN(C(=O)c3ccnn3C)CC2)[C@H]1OC,.,-12%,.,.,7%,.
O=C(NC1CCCCCC1)c1ccc(=O)n(Cc2ccccc2)n1,.,-13%,.,-66*,-19%,-19%
Cc1ccc(C)c(SCC(=O)Nc2cccc(S(=O)(=O)NC3=NCCCCC3)c2)c1,?,i,-8%,-30,-17%,?
CCOCCCNCc1ccc(OC)c(OC)c1,0%[46.1 µM],-20%,-12%,36,-12%,12%
Cc1ccc(-c2nc3cccc(C)n3c2Nc2ccc(F)cc2)o1,.,-18%,.,.,-11%,.
Cc1onc(-c2c(F)cccc2Cl)c1C(=O)O/N=C(\N)c1ccc([N+](=O)[O-])o1,-2%[46.1 µM],?,-1%,-62*,?,?
Clc1ccc(CSc2nnc(NC3=NCCCCC3)s2)cc1,-28%,.,-12%,-67*,?,?
SMILES,Marburg entry inh,Vaccinia mCherry,Lassa entry inh,HCMV inh,Vaccinia Venus,HCV inh
COc1ccccc1NC(=O)C1=C(C)NC(SCC(=O)c2ccccc2)=C(C#N)C1c1ccco1 (configuration not stated),?,-21%,-5%,.,2%,7.9µM*
NC(=O)c1cc(S(=O)(=O)NCC2CCC(C(=O)Nc3cccc(Cl)c3)CC2)cs1 (configuration not stated),.,-14%,17%[46.1 µM],-5,-5%,.
COc1ccc(C(=O)c2cnc3ccccc3c2-c2ccccc2)cc1,?,.,0%,?,.,13µM*
C[C@H](NC(=O)c1nc[nH]c1C(=O)NCCCCCNC(=O)OC(C)(C)C)C(=O)OC(C)(C)C,.,-11%,.,?,-22%,11µM*
COc1ccc(-c2coc3cc4oc(=O)cc(C)c4cc23)cc1F,?,.,?,-63*,.,?
CC(=O)NCCNC(=O)c1nnc2n1CCN(C(=O)C1CCCCC1)C2,.,.,.,-17,.,.
Cc1ccc(NC(=O)C2CCCN(c3nnc(-n4c(C)ccc4C)s3)C2)cc1Cl (configuration not stated),-13%[46.1 µM],-25%,-20%[46.1 µM],1,-18%,.
CNC(=S)N1N=C(c2ccc(C)cc2)CC1c1ccc(OC)cc1 (configuration not stated),-20%,-13%[1.46 µM],?,3,?,?
O=C1CC(c2ccccc2)c2c(n3ncnc3[nH]c2=O)N1 (configuration not stated),.,-3%,-10%[46.1 µM],4,-13%,.
CCOC(=O)c1c(NC(=O)CSc2nc3ccccc3s2)sc(C(C)=O)c1C,?,i,?,64,-11%,?
CCOC(=O)C(O)C1CCc2c([nH]c3ccc(C)cc23)C1=O (configuration not stated),?,-16%,11µM*,29,?,?
Cc1ccc(NCc2cccn2-c2nnc(N3CCC(C(=O)NCCC(C)C)CC3)s2)cc1,-11%[46.1 µM],-15%,.,-67*,?,.
Cc1cccc(/C=N/Nc2cc(N3CCOCC3)nc(N3CCOCC3)n2)c1,1.4µM*,?,?,-15,?,6.3µM*
CCOc1cc(C(=O)Nc2ccc3nc(N4CCN(C)CC4)cc(C)c3c2)cc(OCC)c1OCC,5.6µM*,i,-20%[46.1 µM],-66*,-23%,.
CCOc1ccc(S(=O)(=O)N2CCC(c3ccncc3)CC2)cc1,.,-1%,-12%[46.1 µM],-21,-28%,.
Cc1cc(C(=O)CSc2n[nH]c(N)n2)c(C)n1-c1ccccc1,-5%,.,-34%,75,.,11µM*
COc1ccc(-c2cc(-c3cccs3)c(C#N)c(SCC(=O)NCc3ccccc3)n2)cc1,?,-10%,?,10,-13%,-29%
COc1ccc(NC(=O)/C(Cl)=C(/Cl)S(=O)(=O)Cc2ccccc2)cn1,?,.,22µM*,-105*,22µM*,3.5µM*
Cc1ccc(CNC(=O)CCc2c(C)nc3c4c(C)cc(C)nc4nn3c2C)cc1,6%[46.1 µM],-8%,14%[46.1 µM],2,-8%,.
O=C(CN1C(=O)c2cccnc2Sc2ccccc21)Nc1cc(F)ccc1F,.,-5%,2%[46.1 µM],16,-6%,.
CN(C)c1ccc(/C=N/Nc2nc3ccccc3o2)cc1,?,?,5.6µM*,-16,-29%,10%
Cc1nn(-c2ccc3nncn3n2)c(C)c1CCC(=O)Nc1ccc(OC(F)(F)F)cc1,.,-4%,24%[46.1 µM],8,5%,.

# Bioassay records from PubChem.
